Molecules are shown by their SMILES. Records with an inconclusive call do not appear. Entries that show only a call come without a potency. Activity calls are given as the source filed them. The call rests on the fitted dose curve; in most records, active means well fitted cell-killing curve with a large enough effect in the repeat runs; inconclusive means weak or mixed curves, or effect the other way; inactive means no such curve, though single readings can be large or run the other way.

A short description of this assay: qHTS assay to identify small molecule antagonists of the vitamin D receptor (VDR) signaling pathway - cell viability counter screen (AID 743225). Further: nearly all actives have a fitted effect of over 50% in size. The settings on record: VDR-bla HEK293T viability, CellTiter-Glo luminescence, 16 h; series mostly up to 61 µM. The text has this: U.S. Tox21 Program National Center for Advancing Translational Sciences [NCATS] NIH Chemical Genomics Center [NCGC] U.S. Environmental Protection Agency [EPA] National Institutes of Environmental Health Sciences [NIEHS] National Toxicology Program [NTP] U.S. Food and Drug Administration [FDA] Tox21 Assay Overview: The vitamin D receptor (VDR), a member of nuclear hormone receptor superfamily, plays a critical role in calcium homeostasis and bone metabolism. It is also involved in cell differentiation and growth, and thrombogenicity. To identify the compounds that inhibit VDR signaling, the VDR-UAS-bla HEK 293T cell line (Invitrogen, Carlsbad, CA, USA) containing a beta-lactamase reporter gene under the control of an upstream activator sequence (UAS) was used to screen the Tox21 10K compound library. The cytotoxicity of the Tox21 compound library against the VDR-bla cell line was tested in parallel by measuring the cell viability using CellTiter-Glo assay (Promega, Madison, WI) in the same wells.
Tox21 Assay Protocol Summary: VDR-bla cells were dispensed at 2,000 cells/5 uL of assay medium per well into black wall/clear-bottom 1536-well plates using a Multidrop Combi (Thermo Fisher Scientific, Waltham, MA) dispenser. After the assay plates were incubated at a 37C and 5% CO2 for 4 h, 23 nL of compounds dissolved in DMSO, positive controls or DMSO only was transferred to the assay plate by a Pintool station (Kalypsys, San Diego, CA), followed by addition of 1 uL of 1-alpha, 25-Dihydroxy Vitamin D3 (3 nM, final concentration in the wells) using a Bioraptr Flying Reagent Dispenser (FRD) workstation (Beckman Coulter, Indianapolis, IN). The plates were incubated at 37C and 5% CO2 for 16 h, and then 1 uL of LiveBLAzerTM B/G FRET substrate was added using a Bioraptr FRD. The plates were incubated at room temperature for 2 h and fluorescence intensity was measured by an Envision plate reader (PerkinElmer, Shelton, CT). For cell viability readout that measures cytotoxicity, 3 ul/well of CellTiter-Glo reagent was added into the assay plates using a Bioraptr FRD. After 30 min incubation at room temperature, the luminescence intensity in the plates was measured using a ViewLux plate reader (PerkinElmer).
For orientation: Quantitative high-throughput screening tests each substance at several concentrations.
With `CCOC(=O)CC(=O)OCC`, the Potency entry was “inactive”.

On to `Cc1cc(CC(=O)O)n(C)c1C(=O)c1ccc(Cl)cc1`, for which the Potency entry was “inactive”.

Take `Nc1nc(N)c2nc(-c3ccccc3)c(N)nc2n1`: the Potency entry is “inactive”.

For `Oc1ccc(Cc2ccccc2O)cc1`, the Potency entry was “inactive”.

As to `Cc1ccc(C)c(S(=O)(=O)O)c1`, the Potency result was “inactive”.

As to `O=C(c1ccccc1)c1ccc(O)c(O)c1O`, the Potency result was “inactive”.

For `CC/C(C)=N/O`, the Potency result is “inactive”.

`CO[Si](CCCNCCN)(OC)OC`: the Potency entry is “inactive”.

For `COC(=O)OC`, the Potency result was “inactive”.

For `CC(=O)C(C)C`, the Potency result is “inactive”.

In the case of `Cc1cc(C)c(O)c(C)c1`, the Potency result was “inactive”.

`CC(C)=CCC/C(C)=C/C=O`: the Potency result is “inactive”.

For `CCCN(CCC)C(=O)SCC`, the Potency result is “inactive”.

Regarding `OCC(CO)(CO)CO`, the Potency entry was “inactive”.

`NC(N)=S`: the Potency result is “inactive”.

As to `C=C1C[C@]23C[C@@]1(O)CC[C@H]2[C@@]12C=C[C@H](O)[C@@](C)(C(=O)O1)[C@H]2[C@@H]3C(=O)O`, the Potency result was “inactive”.

As to `C=C(C)CC(C)(C)C`, the Potency result was “inactive”.

Take `OCCOCCOCCOCCOCCO`: the Potency result was “inactive”.

With `CC(=O)CC(=O)N(C)C`, the Potency entry is “inactive”.

Consider `CCn1cc(C(=O)O)c(=O)c2cc3c(cc21)OCO3`, for which the Potency entry is “inactive”.

As to `CC(O)CNCC(C)O` (stereo not given), the Potency result is “inactive”.

Take `CCCOCC(C)O` (stereo not given): the Potency entry was “inactive”.

Take `OCc1ccc(Cl)cc1Cl`: the Potency entry is “inactive”.

Turning to `Cc1ccccc1C=O`, the Potency result is “inactive”.

For the compound `COCN(COC)c1nc(N(COC)COC)nc(N(COC)COC)n1`, the Potency entry is “inactive”.

With `Nc1cccc(N)n1`, the Potency entry was “inactive”.

Regarding `OCC(O)CS` (stereo not given), the Potency entry is “inactive”.

In the case of `Cc1ccc(Cl)cc1`, the Potency result is “inactive”.

As for `O=C(O)Cc1c[nH]c2ccccc12`, the Potency entry was “inactive”.

With `Cc1ccc([N+](=O)[O-])cc1N`, the Potency result was “inactive”.

Regarding `CCCCC(=O)O`, the Potency entry was “inactive”.

Turning to `CCOC(=O)c1ccc(O)cc1`, the Potency result is “inactive”.

As for `Cc1ccc(C(C)C)cc1`, the Potency entry was “inactive”.

As for `CC/C=C(\C(=O)N[C@@H]1C(=O)N2C(C(=O)OCOC(=O)C(C)(C)C)=C(COC(N)=O)CS[C@H]12)c1csc(N)n1`, the Potency result is “inactive”.

Take `CC(=O)OC[C@H]1O[C@@](COC(C)=O)(O[C@H]2O[C@H](COC(C)=O)[C@@H](OC(C)=O)[C@H](OC(C)=O)[C@H]2OC(C)=O)[C@@H](OC(C)=O)[C@@H]1OC(C)=O`: the Potency entry is “inactive”.

For `CCCCCCCC(=O)O`, the Potency entry is “inactive”.

`CC(C)c1ccc(C(C)C)cc1`: the Potency result was “inactive”.

With `NC(=O)NC(N)=O`, the Potency result was “inactive”.

As for `CC(=O)OC/C=C(\C)CCC=C(C)C`, the Potency entry was “inactive”.

On to `O=C1C(N(CO)C(=O)NCO)N(CO)C(=O)N1CO` (stereo not given), for which the Potency result is “inactive”.
